# PubChem BioAssay (EPA / NIEHS)
# Activity calls are given as the source filed them. How the source made its calls: active means hit-call score of the fitted dose curve at least 0.9, where 1 is the maximum; inactive means score below 0.9.
# Tests used:
# [1] = read-out: Human Leukocyte Antigen - DR isotype (HLADR), HLA-DRA (gene 3122); assay: BSK_BE3C_HLADR: BioMAP Diversity Plus: BE3C Assay for Human Leukocyte Antigen - DR isotype (HLADR) Biomarker Activity (AID 2283032); settings: primary human bronchial epithelial cells; actives raise or lower the signal
# How it was run: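 Cell-surface HLA-DR ELISA readout at 24 h after dosing in the BE3C primary human lung bronchial epithelial system; gain or loss of signal against DMSO, with parallel sulforhodamine B staining of total protein for overt cytotoxicity.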
# [2] = read-out: Interferon-gamma inducible Protein 10 (IP10), CXCL10 (gene 3627); assay: BSK_BE3C_IP10: BioMAP Diversity Plus: BE3C Assay for Interferon-gamma inducible Protein 10 (IP10) Biomarker Activity (AID 2283034); settings: primary human bronchial epithelial cells; actives raise or lower the signal
# How it was run: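 IP-10 quantified by ELISA in human primary bronchial epithelial cell cultures at 24 hours post-dosing. Gain or loss of signal fitted relative to DMSO; parallel SRB staining assessed overt cytotoxicity.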
# [3] = read-out: Monokine induced gamma interferon (MIG), CXCL9 (gene 4283); assay: BSK_BE3C_MIG: BioMAP Diversity Plus: BE3C Assay for Monokine induced gamma interferon (MIG) Biomarker Activity (AID 2283035); settings: primary human bronchial epithelial cells; actives raise or lower the signal
# How it was run: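 hu bronchial epithelial 1° cells, 24 h cpd; MIG by ELISA; bidirectional fit, DMSO = baseline.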
# [4] = read-out: Transforming growth factor beta 1 (TGFb1), TGFB1 (gene 7040); assay: BSK_BE3C_TGFb1: BioMAP Diversity Plus: BE3C Assay for Transforming growth factor beta 1 (TGFb1) Biomarker Activity (AID 2283036;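 on outcome: TGF-b1 protein level measured by ELISA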); settings: primary human bronchial epithelial cells; actives raise or lower the signal
# How it was run: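 ELISA readout of TGF-b1 from human lung bronchial epithelial primary cells, taken 24 h post-treatment. Gain or loss of signal fitted relative to DMSO baseline, with parallel SRB staining for overt cytotoxicity.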
# [5] = read-out: Plasminogen activator inhibitor-1 (PAI1), SERPINE1 (gene 5054); assay: BSK_BE3C_PAI1: BioMAP Diversity Plus: BE3C Assay for Plasminogen activator inhibitor-1 (PAI1) Biomarker Activity (AID 2283037); settings: primary human bronchial epithelial cells; actives raise or lower the signal
# How it was run: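 PAI-1 was measured by ELISA in human primary bronchial epithelial cultures 24 h after chemical dosing, with cytotoxicity checked by SRB total-protein staining in parallel cultures. Activity was fitted in both directions relative to DMSO.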
# [6] = read-out: Urokinase-type plasminogen activator receptor (uPAR), PLAUR (gene 5329); assay: BSK_BE3C_uPAR: BioMAP Diversity Plus: BE3C Assay for Urokinase-type plasminogen activator receptor (uPAR) Biomarker Activity (AID 2283039); settings: primary human bronchial epithelial cells; actives raise or lower the signal;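 on outcome: cells exposed to compound for one day before measurement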
# How it was run: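 uPAR levels were measured by ELISA after 24 h compound treatment of primary human bronchial epithelial cells, fitted in both directions relative to DMSO. Parallel SRB staining served as the cytotoxicity read-out.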
# [7] = read-out: Interleukin-6 (IL6), IL6 (gene 3569); assay: BSK_CASM3C_IL6: BioMAP Diversity Plus: CASM3C Assay for Interleukin-6 (IL6) Biomarker Activity for (AID 2283040); settings: primary human coronary artery smooth muscle cells; actives raise or lower the signal
# [8] = read-out: Tissue plasminogen activator (tPA), PLAT (gene 5327); assay: BSK_BE3C_tPA: BioMAP Diversity Plus: BE3C Assay for Tissue plasminogen activator (tPA) Biomarker Activity (AID 2283041); settings: primary human bronchial epithelial cells; actives raise or lower the signal;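 on outcome: tPA level quantified by ELISA one day after compound addition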
# How it was run: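 tPA measured by ELISA 24 h after dosing human primary bronchial epithelial cells (BE3C system). Changes in either direction were fitted against DMSO. Parallel cultures were stained with SRB to flag overt cytotoxicity.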
# [9] = read-out: Interleukin-8 (IL8), CXCL8 (gene 3576); assay: BSK_CASM3C_IL8: BioMAP Diversity Plus: CASM3C Assay for Interleukin-8 (IL8) Biomarker Activity (AID 2283042); settings: primary human coronary artery smooth muscle cells; actives raise or lower the signal;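 further: IL-8 protein level quantified by ELISA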
# [10] = read-out: Human Leukocyte Antigen - DR isotype (HLADR), HLA-DRA (gene 3122); assay: BSK_CASM3C_HLADR: BioMAP Diversity Plus: CASM3C Assay for Human Leukocyte Antigen - DR isotype (HLADR) Biomarker Activity (AID 2283043); settings: primary human coronary artery smooth muscle cells; actives raise or lower the signal;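 further: cell-surface HLA-DR protein level quantified by ELISA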
# [11] = read-out: Macrophage colony-stimulating factor (MCSF), CSF1 (gene 1435); assay: BSK_CASM3C_MCSF: BioMAP Diversity Plus: CASM3C Assay for Macrophage colony-stimulating factor (MCSF) Biomarker Activity (AID 2283044); settings: primary human coronary artery smooth muscle cells; actives raise or lower the signal;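 further: M-CSF protein amount quantified by ELISA after 24 h exposure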
# [12] = read-out: Low-density lipoprotein receptor (LDLR), LDLR (gene 3949); assay: BSK_CASM3C_LDLR: BioMAP Diversity Plus: CASM3C Assay for Low-density lipoprotein receptor (LDLR) Biomarker Activity (AID 2283045); settings: primary human coronary artery smooth muscle cells; actives raise or lower the signal;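 further: LDLR protein level on the cell surface quantified by ELISA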
# [13] = read-out: Monocyte Chemoattractant Protein-1 (MCP1), CCL2 (gene 6347); assay: BSK_CASM3C_MCP1: BioMAP Diversity Plus: CASM3C Assay for Monocyte Chemoattractant Protein-1 (MCP1) Biomarker Activity (AID 2283046); settings: primary human coronary artery smooth muscle cells; actives raise or lower the signal;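 further: MCP-1 level quantified by ELISA 24 h after dosing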
# [14] = BSK_CASM3C_Proliferation: Cell Proliferation Assessment in the BioMAP Diversity Plus: CASM3C Assay (AID 2283047); settings: primary human coronary artery smooth muscle cells;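 further: sulforhodamine B total protein stain as relative cell number at 560 nm; sub-confluent cells exposed 48 h before staining; fitted both ways against DMSO so gain or loss of cell number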
# [15] = read-out: Monokine induced gamma interferon (MIG), CXCL9 (gene 4283); assay: BSK_CASM3C_MIG: BioMAP Diversity Plus: CASM3C Assay for Monokine induced gamma interferon (MIG) Biomarker Activity (AID 2283048); settings: primary human coronary artery smooth muscle cells; actives raise or lower the signal;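 further: MIG protein level measured by ELISA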
# [16] = read-out: serum amyloid A (SAA), SAA1 (gene 6288); assay: BSK_CASM3C_SAA: BioMAP Diversity Plus: CASM3C Assay for serum amyloid A (SAA) Biomarker Activity (AID 2283049); settings: primary human coronary artery smooth muscle cells; actives raise or lower the signal;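 further: SAA protein level quantified by ELISA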
# [17] = BSK_CASM3C_SRB: Viability Assessment in the BioMAP Diversity Plus: CASM3C Assay (AID 2283050); settings: primary human coronary artery smooth muscle cells
# [18] = read-out: Thrombomodulin, THBD (gene 7056); assay: BSK_CASM3C_Thrombomodulin: BioMAP Diversity Plus: CASM3C Assay for Thrombomodulin Biomarker Activity (AID 2283051); settings: primary human coronary artery smooth muscle cells; actives raise or lower the signal;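 further: thrombomodulin protein level measured by ELISA 24 h after dosing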
# [19] = read-out: urokinase plasminogen activator (uPA), PLAU (gene 5328); assay: BSK_BE3C_uPA: BioMAP Diversity Plus: BE3C Assay for urokinase plasminogen activator (uPA) Biomarker Activity (AID 2283038); settings: primary human bronchial epithelial cells; actives raise or lower the signal;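 further: uPA protein level quantified by ELISA in cell cultures; uPA read one day after compound addition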
# How it was run: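 Primary human bronchial epithelial cells, uPA measured by ELISA 24 h after dosing. Bidirectional change relative to DMSO; cytotoxicity checked in parallel cultures by sulforhodamine B total-protein staining.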
structure (smiles),measurement,setting,value
O=C(N[C@H]1CN2CCC1CC2)c1ccc2c(c1)OCCO2,outcome,[1],inactive
same,outcome,[2],inactive
same,outcome,[3],inactive
same,outcome,[4],inactive
same,outcome,[5],inactive
same,outcome,[6],inactive
same,outcome,[7],inactive
same,outcome,[8],inactive
same,outcome,[9],inactive
same,outcome,[10],inactive
same,outcome,[11],inactive
same,outcome,[12],inactive
same,outcome,[13],inactive
same,outcome,[14],inactive
same,outcome,[15],inactive
same,outcome,[16],inactive
same,outcome,[17],inactive
same,outcome,[18],inactive
CCN(CC)C(=O)C(Cl)=C(C)OP(=O)(OC)OC,outcome,[1],inactive
same,outcome,[3],inactive
same,outcome,[4],inactive
same,outcome,[5],inactive
same,outcome,[6],inactive
same,outcome,[7],inactive
same,outcome,[8],inactive
same,outcome,[9],inactive
same,outcome,[10],inactive
same,outcome,[11],inactive
same,outcome,[12],inactive
same,outcome,[13],inactive
same,outcome,[14],inactive
same,outcome,[15],inactive
same,outcome,[16],inactive
same,outcome,[17],inactive
same,outcome,[18],inactive
OC(Cc1ccccc1Cl)(Cn1[nH]cnc1=S)C1(Cl)CC1 (configuration not stated),AC50,[1],20 µM (active)
same,AC50,[3],31.1 µM (active)
same,AC50,[4],8.86 µM (active)
same,AC50,[5],6.3 µM (active)
same,AC50,[6],12.6 µM (active)
same,outcome,[7],inactive
same,AC50,[8],20 µM (active)
same,outcome,[9],inactive
same,AC50,[10],26.7 µM (active)
same,outcome,[11],inactive
same,AC50,[12],3.97 µM (active)
same,outcome,[13],inactive
same,outcome,[14],inactive
same,outcome,[15],inactive
same,AC50,[16],5.29 µM (active)
same,AC50,[17],31.4 µM (active)
same,outcome,[18],inactive
Clc1cccc(Cl)c1,outcome,[1],inactive
same,outcome,[3],inactive
same,outcome,[4],inactive
same,outcome,[5],inactive
same,outcome,[19],inactive
same,outcome,[6],inactive
same,outcome,[7],inactive
same,outcome,[8],inactive
same,outcome,[9],inactive
same,outcome,[10],inactive
same,outcome,[11],inactive
same,outcome,[12],inactive
same,outcome,[13],inactive
same,outcome,[14],inactive
same,outcome,[15],inactive
same,outcome,[16],inactive
same,outcome,[17],inactive
same,outcome,[18],inactive
Nc1c(Oc2ccccc2)cc(O)c2c1C(=O)c1ccccc1C2=O,outcome,[1],inactive
same,outcome,[3],inactive
same,outcome,[4],inactive
same,AC50,[5],2.43 µM (active)
same,outcome,[6],inactive
same,outcome,[7],inactive
same,outcome,[8],inactive
same,outcome,[9],inactive
same,outcome,[10],inactive
same,outcome,[11],inactive
same,outcome,[12],inactive
same,outcome,[13],inactive
same,outcome,[14],inactive
same,outcome,[15],inactive
same,outcome,[16],inactive
same,outcome,[17],inactive
same,outcome,[18],inactive
Nc1ccc(N)cc1,outcome,[1],inactive
same,outcome,[3],inactive
same,outcome,[4],inactive
same,outcome,[5],inactive
same,outcome,[19],inactive
same,outcome,[6],inactive
same,outcome,[7],inactive
same,outcome,[8],inactive
same,outcome,[9],inactive
same,outcome,[10],inactive
same,outcome,[11],inactive
same,outcome,[12],inactive
same,outcome,[13],inactive
same,outcome,[14],inactive
same,outcome,[15],inactive
same,outcome,[16],inactive
same,outcome,[17],inactive
same,outcome,[18],inactive
CCOP(=O)(OCC)SCCSCC,outcome,[1],inactive
same,outcome,[2],inactive
same,outcome,[3],inactive
same,outcome,[4],inactive
same,outcome,[5],inactive
same,outcome,[6],inactive
same,outcome,[7],inactive
same,outcome,[8],inactive
same,outcome,[9],inactive
same,outcome,[10],inactive
same,outcome,[11],inactive
same,outcome,[12],inactive
same,outcome,[13],inactive
same,outcome,[14],inactive
same,outcome,[15],inactive
same,outcome,[16],inactive
same,outcome,[17],inactive
same,outcome,[18],inactive
OCCN(CCO)CCO,outcome,[1],inactive
same,outcome,[2],inactive
same,outcome,[3],inactive
same,outcome,[4],inactive
same,outcome,[5],inactive
same,outcome,[19],inactive
same,outcome,[6],inactive
same,outcome,[7],inactive
same,outcome,[8],inactive
same,outcome,[9],inactive
same,outcome,[10],inactive
same,outcome,[11],inactive
same,outcome,[12],inactive
same,outcome,[13],inactive
same,outcome,[14],inactive
same,outcome,[15],inactive
same,outcome,[16],inactive
same,outcome,[17],inactive
same,outcome,[18],inactive
CC(C)=CC1C(C(=O)OCc2cccc(Oc3ccccc3)c2)C1(C)C (configuration not stated),outcome,[1],inactive
same,outcome,[3],inactive
same,outcome,[4],inactive
same,outcome,[5],inactive
same,outcome,[6],inactive
same,outcome,[7],inactive
same,AC50,[8],9.82 µM (active)
same,outcome,[9],inactive
same,AC50,[10],20 µM (active)
same,outcome,[11],inactive
same,outcome,[12],inactive
same,outcome,[13],inactive
same,outcome,[14],inactive
same,outcome,[15],inactive
same,outcome,[16],inactive
same,outcome,[17],inactive
same,AC50,[18],10.4 µM (active)
c1ccc2sc(SNC3CCCCC3)nc2c1,outcome,[1],inactive
same,outcome,[2],inactive
same,outcome,[3],inactive
same,outcome,[4],inactive
same,outcome,[5],inactive
same,outcome,[6],inactive
same,outcome,[7],inactive
same,outcome,[8],inactive
same,outcome,[9],inactive
same,outcome,[10],inactive
same,outcome,[11],inactive
same,outcome,[12],inactive
same,outcome,[13],inactive
same,outcome,[14],inactive
same,outcome,[15],inactive
same,outcome,[16],inactive
same,outcome,[17],inactive
same,outcome,[18],inactive
Cc1cc(Cl)ccc1N,outcome,[1],inactive
same,outcome,[2],inactive
same,outcome,[3],inactive
same,outcome,[4],inactive
same,AC50,[5],3.97 µM (active)
same,outcome,[6],inactive
same,outcome,[7],inactive
same,outcome,[8],inactive
same,outcome,[9],inactive
same,outcome,[10],inactive
same,outcome,[11],inactive
same,outcome,[12],inactive
same,outcome,[13],inactive
same,outcome,[14],inactive
same,outcome,[15],inactive
same,outcome,[16],inactive
same,outcome,[17],inactive
same,outcome,[18],inactive
Clc1cccc(Cl)c1Cl,outcome,[1],inactive
same,outcome,[3],inactive
same,outcome,[4],inactive
same,outcome,[5],inactive
same,outcome,[6],inactive
same,outcome,[7],inactive
same,outcome,[8],inactive
same,outcome,[9],inactive
same,outcome,[10],inactive
same,outcome,[11],inactive
same,outcome,[12],inactive
same,outcome,[13],inactive
same,outcome,[14],inactive
same,outcome,[15],inactive
same,outcome,[16],inactive
same,outcome,[17],inactive
same,outcome,[18],inactive
